Compounds with a hit are over-represented: about 7.3% of the library has one in this group of screens.
HCMV inh: blocks human cytomegalovirus replication. HFF cells, HCMV-luciferase reporter, 72 h; stronger effect = lower value. activity change, negative = inhibition, % at 57.5 µM. 4.5% of 410,000 active. AID 1259415; in the data active means activity change below about -60%; inconclusive means no clear call, values can overlap the other calls; inactive means above about -39%
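Inhibition of viral replication was scored as loss of reporter luminescence in HFFs infected with HCMV-luciferase (MOI 1 PFU/cell) for 72 h; compounds tested at 2 doses, normalized to buffer and Salinomycin controls.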
AmpC no deterg: AmpC beta-lactamase inhibition without detergent; P00811; AmpC nitrocefin hydrolysis, absorbance 480 nm, 0.0001% Triton; Potency, µM (series often up to 57.1 µM), usual class: inhibitors; 0.52% of 330,000 active; further: nearly all actives have a fitted effect of over 20% in size
Target sequence (P00811 whole entry, looked up): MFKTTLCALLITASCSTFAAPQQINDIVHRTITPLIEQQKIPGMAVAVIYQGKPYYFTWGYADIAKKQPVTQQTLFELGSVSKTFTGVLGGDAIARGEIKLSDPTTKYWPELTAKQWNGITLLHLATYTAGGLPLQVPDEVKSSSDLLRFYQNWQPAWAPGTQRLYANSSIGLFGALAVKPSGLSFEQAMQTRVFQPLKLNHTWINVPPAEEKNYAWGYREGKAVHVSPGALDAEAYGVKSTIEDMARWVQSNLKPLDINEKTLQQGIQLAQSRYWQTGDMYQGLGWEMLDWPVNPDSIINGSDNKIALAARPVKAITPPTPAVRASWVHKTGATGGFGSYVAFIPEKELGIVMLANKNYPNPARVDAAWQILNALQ
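AmpC (5.3 nM in the dispensed reagent) in 20 mM phosphate pH 7.0 with 0.01% (detergent screen) or 0.0001% Triton X-100 was preincubated with compounds for 15 min at room temperature. Nitrocefin was then added from an 800 uM solution, and hydrolysis was followed at 480 nm.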
AmpC inh detg: inhibitors of E. coli AmpC beta-lactamase with detergent. Potency, µM (doses to about 114 µM), hits mostly inhibitors. 0.041% of 370,000 active. AmpC hydrolysis of nitrocefin, absorbance 480 nm, 0.01% Triton. AID 485294. P00811; further: nearly all actives have a fitted effect of over 25% in size
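20 mM phosphate pH 7.0 + 0.01% (detergent screen) or 0.0001% Triton X-100; 5.3 nM AmpC reagent; cpd preinc 15 min RT; nitrocefin (800 uM stock) to start; A480 q20 s × 4 min; Activity was normalised to no-enzyme and no-compound control wells.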
HCV inh: blocks hepatitis C virus; Huh7.5.1 HCVcc-Cre infection, luciferase reporter, 44 h; Potency, µM (top dose mostly 41.8 µM), actives largely listed as inhibitors; 3.4% of 340,000 active; AID 651820
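Antiviral activity was scored by luciferase reporter output from cells infected with HCVcc-Cre (~0.5 moi) in presence of compound, 44 h infection period, cells seeded 1,000/well 4 h prior.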
FMDV inh: blocks foot and mouth disease virus | AID 1159524 | 1.2% of 410,000 active | FMDV antiviral cell-based qHTS | Potency, µM (highest dose often 57.9 µM), most hits filed as inhibitors; calls by dose curve; tested in HEK293T cells; further: read-out not given here; nearly all actives have a fitted effect of over 45% in size
Numbers stand for hits; n = inactive; u = inconclusive; x = no result shown; ! = a repeat was not active. Unless noted, the call rests on the fitted dose curve; in most records, active means well fitted curve in the direction sought with a large enough effect; inconclusive means small, poorly fitted or top-dose-only effect, or another doubt; inactive means no such curve, though single readings can be large; an effect the other way counts as inactive or inconclusive.

SMILES | HCMV inh | AmpC no deterg | AmpC inh detg | HCV inh | FMDV inh
CN1CCN(CC(=O)N2CCn3c4c(c5cc(C6CCCCC6)ccc53)CCCC42)CC1 (stereo unspecified) | x | n | n | 7.9µM | u
O=C(Cc1ccc(S(=O)(=O)N2CCOCC2)s1)N1CCN(c2cccc(C(F)(F)F)c2)CC1 | x | n | n | 13µM | n
CCc1noc(C)c1C(=O)N1CCCC(N2CCN(c3ccccc3F)CC2)C1 (stereo unspecified) | n | n | n | n | n
O=C(CNc1cc(S(=O)(=O)N2CCCC2)ccc1OCC(F)(F)F)Nc1cccc(C(F)(F)F)c1 | -69 | n | n | 11µM | u
Cc1ccc(Cn2c(C(=O)O)c(CNCc3ccc(OC(C)C)cc3)c3ccc(C)cc32)cc1 | -105 | x | n | x | u
CCN1CCN(Cc2ccc(NC(=O)c3ccc(C)c(NC(=O)c4cc(-c5ccc(Br)cc5)n[nH]4)c3)cc2C(F)(F)F)CC1 | u | n | n | u | n
CCN(CC)c1ccc(/C=N/Nc2nc3ccccc3[nH]2)c(O)c1 | -98.2 | n | n | 5.62µM | n
O=C(CCSCc1cccc(Cl)c1)N1CCN(c2ccc(Cl)cc2)CC1 | -63 | x | n | x | n
N/C(=N\OC(=O)N1CCOCC1)c1ccc(Cl)cc1 | n | n | u | n | n
COc1ccc(NC(=O)CCC(=O)c2cccs2)cc1S(=O)(=O)Nc1ccc(Cl)cc1 | n | n | n | n | n
O=C(c1ccc2c(c1)N(Cc1cccc(Cl)c1)C(=O)c1ccccc1S2(=O)=O)N1CCN(c2ccccn2)CC1 | -84 | n | n | 14µM | n
S=C(Nc1ccc(Cl)c(Cl)c1)NC1CCCCC1 | -99 | n | n | u | n
Cc1cccc(N2CCN(C(=O)c3ccc(CS(=O)(=O)c4ccccc4C)o3)CC2C)c1 (stereo unspecified) | -67 | n | n | n | n
CCCCN(CCCC)S(=O)(=O)c1ccc(C(=O)Nc2sc3c(c2C(N)=O)CCN(CC)C3)cc1 | u | x | n | x | n
O=C(NCc1ccccc1)C(c1ccc(C(F)(F)F)cc1)n1c(=O)c(-c2ccco2)nc2ccccc21 (stereo unspecified) | n | x | x | x | n
COCCCNC(=S)N1CCN(c2nc(C)nc3sc4c(c23)CCCC4)CC1 | u | n | n | 10µM | n
O=C(CCl)Nc1cn(-c2ccccc2)nc1-c1ccccc1 | -95.7 | n | n | 2.82µM | 20µM
Fc1ccc(-c2nc3cnccn3c2NC2CCCC2)cc1 | n | n | n | 14µM | n
COCC(=O)N1C[C@H]2CON(C)[C@H]2C[C@H]1c1cccc(-c2ccc(C#N)cc2)c1 | n | x | x | n | n
COC(=O)[C@]1(C#N)CC(=O)N([C@H](C)[C@H](O)c2ccccc2)[C@@H]1c1ccccc1 | n | x | x | x | x
O=S(=O)(/N=C(/NS(=O)(=O)c1ccccc1)c1ccccc1)c1ccccc1 | -105.5 | n | n | n | n
Oc1ccc(NC(=S)Nc2ccc(F)cc2)cc1 | n | n | n | n | n
O=C1NC[C@@H](CCCCN2C[C@H](Cc3ccccc3)N(CCc3ccc(O)cc3)C(=O)C2=O)N(CC2CCCCC2)C1=O | n | x | x | x | n
COc1ccccc1CNS(=O)(=O)c1ccc(-c2cc(C(F)(F)F)on2)s1 | n | x | n | x | n
O/N=C/c1ccc(-c2cc(Cl)ccc2Cl)o1 | -62.5 | n | u | u | n
SMILES | HCMV inh | AmpC no deterg | AmpC inh detg | HCV inh | FMDV inh
Cc1ccc2c(c1)c1c3n2CCN(CC(N)=O)C3CCC1 (stereo unspecified) | -98 | n | u | u | n
CC1CCc2nc(NC(=O)CN3CCN(Cc4ccc5c(c4)OCO5)CC3)sc2C1 (stereo unspecified) | -62.9 | n | n | 31.6µM | u
ClCC1CN(Cc2ccccc2Cl)CCO1 (stereo unspecified) | n | n | n | n | n
NNC(=O)C1C(O)CCC2CN3CCc4c([nH]c5ccccc45)C3CC21 (stereo unspecified) | -100.3 | x | x | n | n
Nc1nc(NC(=O)c2ccccc2)nn1-c1ccccc1 | n | n | u | n | n
CCCNC(=O)C1(C)CCCN(Cc2cccc3ccccc23)C1 (stereo unspecified) | n | x | x | x | n
CCN(CC)CCCNC(=S)N(Cc1cccs1)Cc1cc2cc3c(cc2[nH]c1=O)OCCO3 | -104.4 | n | n | n | n
CN(C)S(=O)(=O)c1cccc(C(=O)OCC(=O)Nc2sccc2C(N)=O)c1 | n | n | u | u | 14.1µM
CCC(=O)N1CCc2cc(CNC(=O)Nc3ccc(OC)cc3OC)ccc21 | n | x | n | x | n
Cc1ccc(N2CCN(c3ccc(C)cc3)C2c2cccnc2)cc1 | n | n | n | u | x
CCOC(=O)c1sc(NC(=O)C2CCCCC2)nc1C | n | x | x | n | n
COc1ccccc1-n1cc(CN2CCC3(CCC(CNC(=O)c4ccccc4)O3)CC2)cn1 (stereo unspecified) | x | x | x | x | n
Cc1ccc(-n2ncc3c(NCc4cccnc4)ncnc32)c(C)c1 | u | n | u | 10µM! | u
COc1ccc(NC(=O)Cc2ccccc2F)cc1S(=O)(=O)N1CCCCC1 | n | n | n | u | n
COc1ccc(-c2cc(-c3ccccc3)nc(N3CCCC3)n2)cc1OC | n | n | u | 3.55µM | n
CCn1c(CSc2n[nH]c(N)n2)nc2cc(C(=O)O)ccc21 | n | n | n | n | n
COCCn1nc2ccccc2c1OC | n | x | x | x | x
CCOc1ccc(CCNS(=O)(=O)c2ccc(-c3ccc(=O)[nH]n3)o2)cc1OCC | n | n | u | n | n
C=CCn1c(SC(C)C(=O)c2c(N)n(C)c(=O)n(C)c2=O)nnc1-c1ccoc1C (stereo unspecified) | n | n | n | n | n
Cc1csc(C(=O)O)c1-n1cccc1 | n | 0.282µM | n | n | n
Cc1ccc(-c2nc(SCC(=O)N3CCc4ccccc43)c3c(=O)n(C)c(=O)n(C)c3n2)cc1 | n | x | n | x | n
N/C(=N\OC(=O)c1cccc(Br)c1)c1ccccc1 | n | n | n | 11µM | n
COc1ccc(CCN2CC(C(=O)OCC(=O)N(C)CC(=O)Nc3ccccc3Cl)CC2=O)cc1OC (stereo unspecified) | n | x | x | n | n
Cc1ccc(NC(=O)C2CCCN(c3ncnc4onc(C)c34)C2)cc1Cl (stereo unspecified) | n | x | n | x | 20µM
O=S(=O)(c1cccc(Cl)c1)c1nnn2c1nc(NC1CCCCCC1)c1sccc12 | u | x | n | x | n
CCN1/C(=C/c2ccc3cc(C)ccc3[n+]2CC)Sc2cc(C)ccc21 | -100 | n | n | 2.5µM | u
COc1ccccc1CN1CCC2(CC1)c1ccccc1[C@@H](NC(=O)c1ccco1)[C@@H]2OC | x | x | x | x | n
O=C(/C=C/c1cccc([N+](=O)[O-])c1)c1cccs1 | -90 | n | n | u | n
